Laboratory results reported in PubChem BioAssay (NCI).
This is part of a sample that, as a whole, favours compounds with a hit. Of some 83,000 tested, about 20% had one in any assay.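 Step 1: grow cells in 96-well plates. Step 2: add test compound at a single concentration. Step 3: incubate 48 h. Step 4: record percent growth.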 The source made the active and inactive calls. How the source made its calls: active means growth percent below 10; inactive means the rest.

What follows are compounds tested on 786-0 renal (assay: NCI-60 one-dose screen, 48 h (100 = growth as untreated, 0 = no growth, -100 = all killed)). Conditions: 10 µM unless noted.

SMILES	growth
CCN(C(=O)CN1CCN(c2cc3c(cc2F)c(=O)c(C(=O)O)cn3C2CC2)CC1)c1nc(-c2ccc(OC)cc2)cs1	102% (inactive)
C[C@@H]1CC[C@@H]2[C@@H]1[C@H](OC(=O)/C=C/c1ccccc1)[C@]1(C3CCCCC3)C[C@@H](OC(=O)CO)[C@@]2(C)O1	73.2% (inactive)
Nc1cc2ccncc2c2ccccc12	78.1% (inactive)
O=C([C@@H](COCc1ccccc1)N1C(=O)[C@@H](N2C(=O)OC[C@@H]2c2ccccc2)[C@H]1/C=C/c1ccccc1)N1CCC(CCN2CCCCC2)CC1	83.3% (inactive)
COc1ccc(N(Cc2cc(OC)c(OC)c(OC)c2)C2OC(=O)c3ccccc32)cc1 (stereo not given)	61.8% (inactive)
OC(c1cccc(C(F)(F)F)c1)c1cnccc1NC1CCCCCC1 (stereo not given)	56.2% (inactive)
C=CC[N+]1(CC)CCN=C1CCCCCCCCCCCCCCCCC (stereo not given)	-98.4% (active)
O=c1c(/C=C/c2ccco2)nnc(SCCN2CCOCC2)n1/N=C/c1ccc([N+](=O)[O-])cc1	95.2% (inactive)
COc1cc(C2CC(=O)Nc3c2c(C)nn3-c2nc3ccccc3[nH]2)cc(OC)c1OC (stereo not given)	110% (inactive)
CCCCN(CCCC)CCC(C)(O)c1cc2ccccc2c2ccccc12 (stereo not given)	103% (inactive)
OCCNCCNc1c2ccccc2nc2ccccc12	84.9% (inactive)
C/C(=C(/c1ccc(O)cc1)c1ccc(OCCN(C)C)cc1)c1ccccc1	89.5% (inactive)
CC#Cc1nc2ccccc2c(=O)[nH]1	42% (inactive)
CCN(CC)CCCNc1cc(OC)cc2nc3cc(Cl)ccc3nc12	2.95% (active)
O=C(NCc1cccc(C(F)(F)F)c1)[C@H](CCC(=O)N1CCN(C2CCCCC2)CC1)N1C(=O)[C@@H](N2C(=O)OC[C@@H]2c2ccccc2)[C@H]1/C(Cl)=C/c1ccccc1	49.9% (inactive)
CC/C(=C(\c1ccccc1)c1ccc(OCCNC)cc1)c1ccccc1	-92.7% (active)
O=C(COCc1c(-c2ccccc2)no[n+]1[O-])Nc1ccc(C(=O)/C=C/c2ccc3c(c2)OCO3)cc1	113% (inactive)
COc1ccc2nc(NC(=O)c3cccnc3Nc3cc(OC)c(OC)c(OC)c3)sc2c1	-66.9% (active)
CCOc1ccc(Nc2nc(-c3c(C)nc4ncccn34)cs2)cc1	9.74% (active)
C=C1CCC2C3(C)COC(C)(C)OC3CCC2(C)C1C/C=C1/C(=O)OCC1OC(C)=O (stereo not given)	48.5% (inactive)
CSc1nc(NCCO)c(C#N)c(-c2cccc(N)c2)n1	103% (inactive)
Nc1ccc(N2CCOCC2)cc1	92.2% (inactive)
Cc1nc2sc(C(=O)Nc3cccc4c3OCCO4)c(N)c2cc1C(C)O (stereo not given)	43.2% (inactive)
COc1cc(NCCCCN=C(N)N)c2ncccc2c1	91.6% (inactive)
CCOC(=S)SCc1ccc(Cl)cc1	98% (inactive)
NCc1cn2cc(Cl)sc2n1	106% (inactive)
O=C1C=CC(=O)c2c1nc1n2CCCC1	93.3% (inactive)

What follows are compounds tested on COLO 205 colon in the same assay as above. Conditions: 10 µM unless noted.

SMILES	growth
CN1CCN(Cc2ccc(NC(=O)c3[nH]ncc3Nc3ncnc4c3CCC4)cc2)CC1	-37.5% (active)
CCN(C(=O)CN1CCN(c2cc3c(cc2F)c(=O)c(C(=O)O)cn3C2CC2)CC1)c1nc(-c2ccc(OC)cc2)cs1	63.7% (inactive)
C[C@@H]1CC[C@@H]2[C@@H]1[C@H](OC(=O)/C=C/c1ccccc1)[C@]1(C3CCCCC3)C[C@@H](OC(=O)CO)[C@@]2(C)O1	80.6% (inactive)
Cc1cc(=O)oc2cc(Oc3nc(-c4ccc(Cl)cc4)cn4c(-c5ccc(Cl)cc5)cnc34)ccc12	97.5% (inactive)
Nc1cc2ccncc2c2ccccc12	61.6% (inactive)
O=C([C@@H](COCc1ccccc1)N1C(=O)[C@@H](N2C(=O)OC[C@@H]2c2ccccc2)[C@H]1/C=C/c1ccccc1)N1CCC(CCN2CCCCC2)CC1	65.1% (inactive)
COc1ccc(N(Cc2cc(OC)c(OC)c(OC)c2)C2OC(=O)c3ccccc32)cc1 (stereo not given)	-3.48% (active)
Cn1c2ccccc2c2c3c(c4c5ccccc5[nH]c4c21)C(=O)N(N)C3=O	56.8% (inactive)
COC(/C=C/c1ccc([N+](=O)[O-])cc1)OC	110% (inactive)
OC(c1cccc(C(F)(F)F)c1)c1cnccc1NC1CCCCCC1 (stereo not given)	-76.3% (active)
O=C(CNC1C2CC3CC(C2)CC1C3)Sc1nnc2sc3ccccc3n12 (stereo not given)	106% (inactive)
C=CC[N+]1(CC)CCN=C1CCCCCCCCCCCCCCCCC (stereo not given)	-100% (active)
O=C(Nc1ccc(CN2CCOCC2)cc1)c1[nH]ncc1Nc1ncnc2sccc12	-34.9% (active)
O=c1c(/C=C/c2ccco2)nnc(SCCN2CCOCC2)n1/N=C/c1ccc([N+](=O)[O-])cc1	112% (inactive)
COc1cc(C2CC(=O)Nc3c2c(C)nn3-c2nc3ccccc3[nH]2)cc(OC)c1OC (stereo not given)	116% (inactive)
CCCCN(CCCC)CCC(C)(O)c1cc2ccccc2c2ccccc12 (stereo not given)	92.7% (inactive)
OCCNCCNc1c2ccccc2nc2ccccc12	47.9% (inactive)
C/C(=C(/c1ccc(O)cc1)c1ccc(OCCN(C)C)cc1)c1ccccc1	63.8% (inactive)
CC#Cc1nc2ccccc2c(=O)[nH]1	78.7% (inactive)

SMILES	growth
CNC(=O)c1cc(Oc2ccc3nc(NC(=O)Nc4ccc(N5CCC(N(C)C)CC5)cc4)sc3c2)ccn1	80% (inactive)
CCN(CC)CCCNc1cc(OC)cc2nc3cc(Cl)ccc3nc12	-99.3% (active)
Cn1c2ccccc2c2c3c(c4c5ccccc5n(CCCCCC#N)c4c21)C(=O)N(O)C3=O	62.8% (inactive)
CN1CCN(Cc2ccc(NC(=O)c3[nH]ncc3Nc3ccnc4ccsc34)cc2)CC1	18.9% (inactive)
O=C(NCc1cccc(C(F)(F)F)c1)[C@H](CCC(=O)N1CCN(C2CCCCC2)CC1)N1C(=O)[C@@H](N2C(=O)OC[C@@H]2c2ccccc2)[C@H]1/C(Cl)=C/c1ccccc1	40.7% (inactive)
CC/C(=C(\c1ccccc1)c1ccc(OCCNC)cc1)c1ccccc1	-85.5% (active)
O=C(COCc1c(-c2ccccc2)no[n+]1[O-])Nc1ccc(C(=O)/C=C/c2ccc3c(c2)OCO3)cc1	120% (inactive)
COc1ccc2nc(NC(=O)c3cccnc3Nc3cc(OC)c(OC)c(OC)c3)sc2c1	123% (inactive)
CCCCCCCCCc1cc(CN2CCCCC2)c(O)c(CN2CCCCC2)c1	64.3% (inactive)
CCOc1ccc(Nc2nc(-c3c(C)nc4ncccn34)cs2)cc1	-60.8% (active)
C=C1CCC2C3(C)COC(C)(C)OC3CCC2(C)C1C/C=C1/C(=O)OCC1OC(C)=O (stereo not given)	-0.595% (active)
CSc1nc(NCCO)c(C#N)c(-c2cccc(N)c2)n1	108% (inactive)
Nc1ccc(N2CCOCC2)cc1	123% (inactive)
O=C1C[C@H](Sc2nc(-c3ccc(F)cc3)cc(C(F)(F)F)n2)[C@H]2CO[C@@H]1O2	75.8% (inactive)
Cc1nc2sc(C(=O)Nc3cccc4c3OCCO4)c(N)c2cc1C(C)O (stereo not given)	5.86% (active)
COc1cc(NCCCCN=C(N)N)c2ncccc2c1	82.6% (inactive)
CCOC(=S)SCc1ccc(Cl)cc1	145% (inactive)
NCc1cn2cc(Cl)sc2n1	114% (inactive)
O=C1C=CC(=O)c2c1nc1n2CCCC1	33.2% (inactive)
